DENV2 CPE rescue: DENV2-induced cell death inhibition. DENV2-infected cells, cytopathic effect rescue, plate reader. CPE inhibition, % at 9.99 µM. 350,000 compounds, 1.7% hits. AID 651640; in the data active = CPE inhibition above about 20%, passing the limit was not always enough; inconclusive = no clear call, values can overlap the other calls; tested in BHK-21 cells
FGF22 binding: shifts melting point of recombinant human FGF22. Q9HCT0. recombinant FGF22 thermal shift, SYPRO orange fluorescence; percent of sucrose octasulfate shift, DMSO zero. activity (Tm shift, normalised), % at 9.99 µM. 340,000 compounds, 1.5% hits. AID 651658;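 active = mean Tm shift, scaled 0 neutral to 100 positive control, at about 1.3% or above, every replicate too, limit read from the data; inconclusive = no clear call, values can overlap the other calls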
Target sequence (Q9HCT0 whole entry, looked up): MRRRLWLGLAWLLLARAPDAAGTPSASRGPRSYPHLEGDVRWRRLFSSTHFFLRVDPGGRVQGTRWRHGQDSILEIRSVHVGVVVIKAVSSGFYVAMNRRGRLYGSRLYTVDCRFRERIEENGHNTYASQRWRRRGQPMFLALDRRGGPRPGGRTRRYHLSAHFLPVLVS
AF4-AF9 inh: inhibitors of human MLL-AF4/AF9 interaction. AlphaScreen, biotin-AF4 peptide binding to FLAG-AF9. P42568. AID 651704. 350,000 compounds, 0.47% hits. inhibition, % at 10 µM;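 active = every replicate reaching a set inhibition limit, whatever the replicate mean, cut at about 25% in these data; inconclusive = mean inhibition reaches that limit but some replicates miss it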
ERAP1 inh: ERAP1 (human) enzyme inhibition; inhibition, % at 10.7 µM; 340,000 compounds, 0.15% hits; recombinant ERAP1, Leu-AMC fluorescence, 60 min;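 active = mean replicate inhibition of at least 30%, or all replicates individually reaching that 30% level; inactive = mean below 30% and not every replicate reaching it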
RAD52 inh: RAD52 (human) annealing inhibition | P43351 | recombinant RAD52 DNA annealing, FRET fluorescence | inhibition, % at 18.7 µM | 360,000 compounds, 0.46% hits;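 active = every replicate showing at least 50% inhibition; inconclusive = mean inhibition at least 50% but not in every replicate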
Target sequence (P43351 whole entry, looked up): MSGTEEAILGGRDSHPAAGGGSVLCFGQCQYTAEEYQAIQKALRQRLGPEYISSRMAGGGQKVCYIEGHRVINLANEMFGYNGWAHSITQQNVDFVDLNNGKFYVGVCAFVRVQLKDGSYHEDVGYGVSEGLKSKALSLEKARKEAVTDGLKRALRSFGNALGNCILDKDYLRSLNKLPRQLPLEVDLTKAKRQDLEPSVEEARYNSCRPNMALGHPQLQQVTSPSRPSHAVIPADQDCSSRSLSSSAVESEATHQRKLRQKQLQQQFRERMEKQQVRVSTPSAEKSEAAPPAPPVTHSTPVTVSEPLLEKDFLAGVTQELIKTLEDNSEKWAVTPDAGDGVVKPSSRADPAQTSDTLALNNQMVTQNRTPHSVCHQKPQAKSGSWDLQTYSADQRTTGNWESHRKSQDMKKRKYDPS
Hits are given with their value; n = inactive; u = inconclusive; x = no result shown; ! = not confirmed by another sample. The list is not random: actives were taken first. Their share in the collection is about 4%.

SMILES	DENV2 CPE rescue	FGF22 binding	AF4-AF9 inh	ERAP1 inh	RAD52 inh
COC(=O)CC/C(=N/Nc1ccc(Cl)c(Cl)c1)C(=O)OC	n	43.0	n	n	n
COc1ccc(/C=C2/SC(=O)N(CCC(=O)Nc3ccccc3)C2=O)cc1OC	n	n	n	n	n
C[C@@H]1CN([C@@H](C)CO)C(=O)c2cccc(NS(C)(=O)=O)c2O[C@@H]1CN(C)C(=O)Nc1ccc2c(c1)OCO2	n	n	n	n	n
CN(C)CC(=O)N1[C@H](C#N)[C@H](c2ccc(C#CC3CCCC3)cc2)[C@@H]1CO	31	n	n	n	n
C[C@@H]1CCCCO[C@@H](CN(C)Cc2ccc3c(c2)OCO3)[C@@H](C)CN([C@@H](C)CO)C(=O)c2cc(NC(=O)Nc3ccc4c(c3)OCO4)ccc2O1	n	n	n	n	55
C[C@H](NC(=O)C[C@H]1C[C@@H]2c3cc(NC(=O)CN(C)C)ccc3O[C@@H]2[C@@H](CO)O1)c1ccccc1	n	n	n	n	n
Cc1ccc(S(=O)(=O)Nc2ccc3c(c2)C(=O)N([C@@H](C)CO)C[C@H](C)[C@H](CN(C)C(=O)NC(C)C)O3)cc1	32	n	n	n	n
COc1ccc(Cl)cc1C(Nc1cccnc1)c1ccc2cccnc2c1O (stereo not given)	n	n	26	n	n
CC(=O)NC(c1cccc([N+](=O)[O-])c1)c1ccc2cccnc2c1O (stereo not given)	n	n	n	n	n
O=C(Nc1ccc2snnc2c1)N1CCCCC1	n	n	n	n	n
N#C[C@H]1[C@@H](c2ccc(C#CC3CCCC3)cc2)[C@H](CO)N1S(=O)(=O)c1ccccc1	21	n	n	n	n
Cc1cccc(NC(=O)Nc2ccc3c(c2)C(=O)N(C)[C@@H]2CC[C@@H](CC(=O)O)O[C@@H]2CO3)c1	x	n	n	n	n
Cc1noc(C)c1NC(=O)Nc1ccc2c(c1)CC(=O)N([C@@H](C)CO)C[C@H](C)[C@@H](CN(C)C(=O)NC(C)C)O2	n	n	x	x	x
CC(=O)NC(c1ccc(C(C)C)cc1)c1ccc2cccnc2c1O (stereo not given)	n	n	n	n	n
CN1C(=O)c2cc(NC(=O)Nc3ccccc3F)ccc2OC[C@@H]2O[C@H](CC(=O)O)CC[C@H]21	n	n	x	x	x
C[C@H](NC(=O)C[C@H]1CC[C@H]2[C@@H](COC[C@@H](O)CN2C(=O)Nc2cc(Cl)cc(Cl)c2)O1)c1ccccc1	23	n	n	n	n
CSCCC(NS(=O)(=O)c1cccs1)C(=O)NCc1ccccc1 (stereo not given)	36	n	n	n	n
CC(C)NC(=O)N1CC[C@@H]2[C@H]1c1cc(Br)ccc1N(C)[C@@H]2CO	108.4	n	n	n	n
C=CCC(NC(=O)c1ccc(C#N)cc1)C(=O)NCCC (stereo not given)	48.8	n	n	x	n
Fc1ccccc1/C=N/N1CCN(Cc2ccccc2Cl)CC1	n	n	n	n	n
C[C@@H]1CN([C@H](C)CO)S(=O)(=O)c2ccc(C3=CCCCC3)cc2O[C@H]1CN(C)C(=O)Nc1ccc2c(c1)OCO2	n	n	n	n	n
COc1ccc(CC(=O)NNC(=O)COc2ccc(F)cc2)cc1S(=O)(=O)N1CCOCC1	n	n	n	n	n
C/C(=N\Nc1cccc([N+](=O)[O-])c1)c1cc2ccccc2o1	n	n	n	n	n
C[C@@H]1CCCCO[C@@H](CN(C)C(=O)Nc2ccc(C(F)(F)F)cc2)[C@@H](C)CN([C@H](C)CO)C(=O)c2cc(NC(=O)C3CCCCC3)ccc2O1	27.3	n	n	n	n
C[C@H](CO)N1C[C@H](C)[C@@H](CN(C)S(=O)(=O)c2cccs2)Oc2c(NS(=O)(=O)c3ccc(Cl)cc3)cccc2C1=O	n	n	n	n	n
SMILES	DENV2 CPE rescue	FGF22 binding	AF4-AF9 inh	ERAP1 inh	RAD52 inh
O=C1CN(C(=O)COC(=O)c2cc(S(=O)(=O)N3CCOCC3)ccc2Cl)c2ccccc2N1	n	43	n	n	n
COc1ccc2c3c(n(C)c2c1)[C@H](CO)NCC31CN(C(=O)c2ccc(F)cc2)C1	69.2	n	n	x	x
Cc1cccc(OCCn2c(=O)n(C)c3ccccc32)c1	68.9	n	n	n	n
C[C@H](CO)N1C[C@H](C)[C@H](CN(C)S(=O)(=O)c2cccs2)Oc2ncccc2C1=O	37.2	n	n	n	n
Fc1cccc(-c2ccc(C3[C@@H]4CN(Cc5ccccc5F)C[C@H]3N4)cc2)c1 (stereo not given in full)	n	x	n	n	82.8!
CCC[N+]1(CC#CC2(O)CCCCC2)CCOCC1	n	n	n	85	n
C/C=C/c1ccc([C@H]2[C@H](CO)N(C(C)=O)C23CN(C(=O)c2ccncc2)C3)cc1	n	n	n	n	n
CN(C)CC/C=C1\c2ccccc2COc2ccccc21	n	n	n	n	n
N#C[C@@H]1[C@H](c2ccc(C#Cc3ccccc3F)cc2)[C@H](CO)N1C(=O)C1CCC1	101.7	n	n	n	n
CCc1cccc2c(C(=O)COC(=O)c3ccc([N+](=O)[O-])s3)c[nH]c12	n	44.3	n	n	n
C[C@H]1CCCCO[C@H](CN(C)C(=O)Nc2cccc3ccccc23)[C@@H](C)CN([C@@H](C)CO)C(=O)c2cc(NS(=O)(=O)c3ccc(F)cc3)ccc2O1	26.1	x	n	n	n
COc1ccc(C(=O)Nc2ccccc2-c2nnn(CC(=O)N3CCOCC3)n2)cc1	x	n	n	n	n
C[C@@H](NC(=O)C[C@@H]1CC[C@H]2[C@@H](COC[C@H](O)CN2C(=O)Nc2cc(Cl)cc(Cl)c2)O1)c1ccccc1	40	n	n	n	n
COc1ccc(CN(C)C[C@H]2OCCCC[C@@H](C)Oc3ccc(NC(=O)c4ccncc4)cc3C(=O)N([C@@H](C)CO)C[C@H]2C)cc1	n	n	n	n	n
CCOc1ccc(C(=O)NCC(=O)N2CCCCCCC2)cc1	22	n	n	n	n
C[C@H](CO)N1C[C@H](C)[C@H](CN(C)C(=O)NC2CCCCC2)OCCCC[C@H](C)Oc2ccc(NC(=O)Nc3ccc(F)cc3)cc2C1=O	n	n	n	n	n
CCOC(=O)CNC(=O)N(C)[C@H]1C[C@H]2c3[nH]c4ccccc4c3CCN2C(=O)[C@H]1[C@H](C)O	24	n	n	n	n
COc1ccc(C#Cc2ccc([C@H]3[C@@H](CO)N4CCCCN(C(=O)Nc5ccccc5)C[C@@H]34)cc2)cc1	70.8	n	n	n	n
C[C@H]1CN([C@@H](C)CO)C(=O)Cc2cc(NC(=O)CCC(F)(F)F)ccc2O[C@H]1CN(C)S(=O)(=O)c1ccccc1	n	n	n	n	n
CCC(CO)Oc1cc(NCc2cccc(F)c2)c2ncn(C(C)C)c2c1 (stereo not given)	118	n	n	x	n
O=[N+]([O-])c1ccc2nc(-c3ccncc3)[nH]c2c1	n	n	n	n	n
CC(C)(C)c1ccc(OCCCC(=O)Nc2ccc(S(N)(=O)=O)cc2)cc1	x	44	n	n	n

Screening results (PubChem BioAssay)
